Source: PubChem BioAssay (several laboratories)
TPT1 inh: Candida albicans TPT1 enzyme inhibitors, primary screen, biochemical, fluorescence polarization; recombinant caTPT1, FP RNA substrate dephosphorylation; 300,000 tested, 0.81% active; AID 1962, 2009; inhibition, % at 5 µM; tRNA 2'-phosphotransferase TPT1 (Candida albicans SC5314);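 active = inhibition above the mean of all tested compounds plus 3 SD, set per screening campaign, cut at about 24% in these data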;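 note: plate controls were DMSO alone for no effect and ferristatin control at 100 nM for full effect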
CRFBP-R2 agonist: agonists of CRF-BP/CRF-R2 complex, primary screen, cell-based, HEK293, calcium dye fluorescence, uHTS | AID 588473, 2011 | 350,000 tested, 0.46% active | activation, % at 13.2 µM | calcium dye fluorescence (FLIPR); percent of saturating CRF peptide response;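 active = activation of at least 50%, plus an integration ratio under a set limit after plate pattern correction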;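 note: plate controls were neutral control wells without compound for no effect and CRF at EC100 for full effect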
Myeloid diff MLP: induction of myeloid progenitor differentiation, primary screen, cell-based, flow cytometry, MLPCN library. 360,000 tested, 1% active. calls only at 10 µM. AID 624256, 2012. ER-HoxA9 myeloid progenitors, lysozyme-GFP differentiation;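 active = normalized GFP-positive differentiation at or above the plate's own cutoff, the solvent-only control mean plus 3 SD; inconclusive = no clear call, values can overlap the other calls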;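 note: cells exposed to compound for four days before flow analysis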
IDE cell activ: human IDE activators in live cells, primary screen, fluorescence polarization, HEK cells, FAbeta-B substrate; FAbeta-B cleavage; 0% vehicle, 100% cell-free pure enzyme wells; activation, % at 5.96 µM; 340,000 tested, 0.073% active; Insulin-degrading enzyme (Homo sapiens), P14735;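 active = activation above the mean of all tested compounds plus 3 SD, set per screening campaign, cut at about 17% in these data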
Target sequence (P14735 whole entry, looked up): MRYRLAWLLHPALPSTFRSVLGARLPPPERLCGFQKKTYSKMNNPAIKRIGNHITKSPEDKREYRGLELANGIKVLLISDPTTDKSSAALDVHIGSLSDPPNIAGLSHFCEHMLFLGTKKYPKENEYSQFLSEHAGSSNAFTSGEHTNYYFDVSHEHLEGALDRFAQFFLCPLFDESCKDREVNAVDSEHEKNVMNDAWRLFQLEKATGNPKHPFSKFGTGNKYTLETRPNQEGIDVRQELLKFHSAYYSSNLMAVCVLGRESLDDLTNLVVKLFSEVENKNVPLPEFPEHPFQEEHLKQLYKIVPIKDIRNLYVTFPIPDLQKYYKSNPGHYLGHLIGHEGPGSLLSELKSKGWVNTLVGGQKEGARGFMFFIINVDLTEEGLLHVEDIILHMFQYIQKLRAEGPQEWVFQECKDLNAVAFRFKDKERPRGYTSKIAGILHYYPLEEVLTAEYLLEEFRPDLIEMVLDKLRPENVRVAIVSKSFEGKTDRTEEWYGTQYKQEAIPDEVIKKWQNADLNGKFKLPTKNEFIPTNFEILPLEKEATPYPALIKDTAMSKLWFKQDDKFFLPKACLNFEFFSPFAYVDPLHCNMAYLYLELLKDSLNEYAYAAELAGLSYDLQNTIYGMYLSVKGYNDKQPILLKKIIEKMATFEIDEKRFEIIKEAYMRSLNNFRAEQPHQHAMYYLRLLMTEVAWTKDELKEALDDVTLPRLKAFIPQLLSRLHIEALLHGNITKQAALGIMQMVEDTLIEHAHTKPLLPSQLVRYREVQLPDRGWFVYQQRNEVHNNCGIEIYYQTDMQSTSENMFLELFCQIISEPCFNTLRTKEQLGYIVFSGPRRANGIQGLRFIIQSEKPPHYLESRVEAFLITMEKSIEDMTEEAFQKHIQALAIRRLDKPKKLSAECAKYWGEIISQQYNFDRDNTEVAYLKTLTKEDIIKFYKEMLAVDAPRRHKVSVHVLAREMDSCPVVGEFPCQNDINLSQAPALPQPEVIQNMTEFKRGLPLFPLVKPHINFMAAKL
IDE inh: human IDE inhibitors in live cells, primary screen, fluorescence polarization, HEK cells, FAbetaB substrate | Insulin-degrading enzyme (Homo sapiens), P14735 | FAbetaB cleavage | inhibition, % at 5.59 µM | 320,000 tested, 0.41% active;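 active = percent inhibition above the average of all tested compounds plus 3 SD, set per screening campaign, cut at about 16% in these data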;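 note: IDE supplied by intact live HEK cells; FP after avidin binding of uncleaved biotin substrate so inhibition keeps polarization high; 0% = DMSO wells and 100% = 60 µM reference IDE inhibitor Ii1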
CRFR2-BP antag: antagonists of CRF-BP/CRF-R2 complex, primary screen, cell-based, HEK293, calcium dye fluorescence, uHTS | CRF-induced calcium fluorescence | 350,000 tested, 0.59% active | inhibition, % at 11.8 µM | AID 588475, 2011;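 active = inhibition of the ligand-induced calcium signal above about 50% at the single tested concentration, limit read from the data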
* = called active by the depositor; i = inactive; ? = inconclusive; · = not tested or not shown; + = active, no number. Sampled rows, rich in hits. Any-hit rate of the full collection: about 2.6%.

SMILES | TPT1 inh | CRFBP-R2 agonist | Myeloid diff MLP | IDE cell activ | IDE inh | CRFR2-BP antag
O=C(CC1OC(=O)c2ccccc21)Nc1cc(Cl)ccc1N1CCCC1 (centres undefined) | 4 | 0 | i | 0 | -1 | 8
CNC(=O)CN(C1CCCCC1)S(=O)(=O)c1ccc(F)cc1 | -2 | -6 | i | 5 | -2 | 56*
Cc1ccc(NC(=O)C2=C(c3ccccc3)S(=O)(=O)CCS2(=O)=O)cc1 | -1 | 55* | ? | -8 | 10 | -52
COC(=O)c1cc(CN2CCN(c3ccccc3)CC2)ccc1O | -2 | 0 | i | 0 | 0 | 11
CCCCN1CC[C@@H]2C=CC[C@H](C(=O)OC)[C@@H]2C1=O | · | -2 | i | 0 | · | 3
O=C(Nc1cccc(C(=O)O)c1)/C(=C\c1ccc(F)cc1)NC(=O)c1ccco1 | -2 | 1 | i | 5 | 3 | 7
O=c1c2ccccc2sn1-c1cc(S(=O)(=O)N2CCOCC2)ccc1N1CCCC1 | 1 | 21 | i | -36 | 51* | -20
O=C(O)c1cccc(N/C(=N\S(=O)(=O)c2ccccc2)c2ccccc2)c1 | 3 | 10 | i | -2 | 2 | 84*
CSc1ccccc1NC(=O)COC(=O)c1c[nH]c(=O)[nH]c1=O | -2 | 112* | i | 3 | 3 | -60
Cc1ccccc1NC(=O)C(C)Sc1nnc(-c2ccncc2)n1CC1CCCO1 (centres undefined) | -2 | 0 | i | -1 | 3 | -3
CCC(=O)Nc1ccc(-c2nnc(SCC(=O)NCC3CCCO3)n2C)cc1 (centres undefined) | -1 | -2 | i | 7 | 10 | 26
Cc1ccc(O)c(C=Nc2cc(C)ccc2O)c1 | 0 | 0 | + | 4 | 7 | -11
CCN(CC)CCNc1ncnc2c1[nH]c1ccc(OC)cc12 | 0 | · | · | · | -1 | ·
O=C(C1=C(O)C(=O)N(CCN2CCOCC2)C1c1cccc(O)c1)c1cc2ccccc2o1 (centres undefined) | · | -6 | i | 1 | · | 1
C=CCN(CC=C)c1nc2ccccc2nc1C(C#N)C(=O)OC(C)C (centres undefined) | -18 | 25 | + | -4 | -2 | -24
Cc1ccccc1NC(=O)NC1(C(=O)N2CCC(C(N)=O)CC2)CCCCC1 | 3 | 0 | i | 2 | 0 | 4
CC(C)(C)NCC(=O)N/N=C/c1ccc(OCc2ccccc2)cc1 | 1 | 0 | i | -11 | 16* | -11
CCN1CCN(C2=CC3=CC(=C(C#N)C#N)CCC3CC2)CC1 (centres undefined) | · | 500* | + | 35* | · | i
COc1ccc(/C=C/CN2CCCC(CO)(Cc3cccc(Cl)c3)C2)cc1 (centres undefined) | 5 | 0 | i | 0 | -3 | -19
Cc1cc(C)c(OCCN(C)Cc2ccccc2)c(Br)c1 | -3 | 0 | i | -2 | 2 | 87*
CCOC(=O)CN1C(=O)S/C(=C/c2ccc3c(c2)n(C)c(=O)n3C)C1=O | 1 | -2 | i | 0 | -2 | 27
Cc1c(OCC(=O)NCCN2CCOCC2)ccc2c3c(c(=O)oc12)CCC3 | -1 | -2 | i | 4 | 4 | 115*
CSc1ccccc1NC(=O)COc1ccccc1C | 1 | -1 | + | -3 | 3 | -39
Cc1ccc(C)n1-c1cccc(C(=O)O)c1 | 51* | · | · | · | 10 | ·
COc1ccc(N(C)S(=O)(=O)c2cccc(C(=O)NC3CCCC(C)C3C)c2)cc1 (centres undefined) | 1 | 0 | i | -2 | -10 | 9
CCSc1nnc(NC(=O)C(CC)(C(F)(F)F)C(F)(F)F)s1 | -5 | 31 | · | -1 | 4 | 56*
COc1cc(NC(=O)Nn2cnnc2)cc(OC)c1OC | -1 | 2 | + | 3 | 2 | 4
CCC(CO)NS(=O)(=O)c1cc(-c2nn(C)c(=O)c3ccccc23)ccc1C (centres undefined) | 1 | 4 | i | 0 | -3 | -9
